# Source: PubChem BioAssay (NCI)
# Compounds without any hit were thinned out: in the full panel of roughly 79,000, 15% have a hit. A number with no mark means an inactive call. Calls of active or inactive are those of the source. Cut-off read from the data, not from the text of the source: active = growth inhibition above about 70%; inactive = the rest.
# Key:
# [1] = NCI Yeast Anticancer Drug Screen. Data for the wt1 strain (AID 149);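 note: 0% = growth of vehicle-treated wt1 cultures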; conditions: S. cerevisiae wt1 strain (SPY 50644) growth inhibition, active compounds read high
# In short: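 wt1 yeast, compound-treated; % growth inhibition vs vehicle control.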
# [2] = NCI Yeast Anticancer Drug Screen. Data for the rad50 strain (AID 155);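 note: 0% = growth of vehicle-only cultures of the same strain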; conditions: S. cerevisiae rad50 strain growth inhibition, active compounds read high
# In short: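 Genetically altered yeast (DNA repair pathway); compound treatment; growth inhibition vs vehicle ctrl.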
# [3] = NCI Yeast Anticancer Drug Screen. Data for the mec2-1 strain (AID 157); conditions: S. cerevisiae mec2-1 strain, active compounds read high
# In short: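 Using mec2-1 yeast: add compound, measure growth, express inhibition versus vehicle-treated cultures.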
# [4] = NCI Yeast Anticancer Drug Screen. Data for the rad14 strain (AID 159);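 note: 0% = growth of vehicle-treated control cultures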; conditions: S. cerevisiae rad14 strain growth inhibition, active compounds read high
# In short: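 Test compounds were applied to a repair-deficient yeast strain. Its growth was then compared with that of cultures given vehicle alone, and inhibition was expressed relative to those controls.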
# [5] = NCI Yeast Anticancer Drug Screen. Data for the sgs1 mgt1 strain (AID 161);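 note: 0% = growth of cultures given vehicle only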; conditions: S. cerevisiae sgs1 mgt1 strain, active compounds read high
# In short: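 Percent growth inhibition was derived by comparing compound-exposed mutant yeast with vehicle-exposed cultures. The strain carries alterations in DNA damage repair.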
# [6] = NCI Yeast Anticancer Drug Screen. Data for the CLN2oe strain (AID 163);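 note: 0% = growth of vehicle-only control cultures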; conditions: S. cerevisiae CLN2oe strain, active compounds read high
# In short: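 Whole-cell yeast growth assay. A strain engineered for altered cell-cycle control received compound, and inhibition relative to vehicle-treated cultures was recorded.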
# [7] = NCI Yeast Anticancer Drug Screen. Data for the cln2 rad14 strain (AID 165);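 note: 0% = growth equal to vehicle treated cultures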; conditions: S. cerevisiae cln2 rad14 strain, active compounds read high
# In short: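 Yeast strain cln2 rad14, bearing defects in cell cycle control and DNA repair, serves as the test system; values reflect growth inhibition compared with vehicle.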
# [8] = NCI Yeast Anticancer Drug Screen. Data for the bub3 strain (AID 167); conditions: S. cerevisiae bub3 mutant strain, active compounds read high
# In short: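 Yeast carrying a defined mutation is treated with each compound, and growth is compared with that of vehicle-exposed cells to give inhibition.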
# [9] = NCI Yeast Anticancer Drug Screen. Data for the wt2 strain (AID 169);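 note: 0% = growth of vehicle-treated yeast cultures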; conditions: S. cerevisiae wt2 strain growth inhibition, active compounds read high
# In short: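 Treated yeast vs. vehicle-treated yeast: growth inhibition determined.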
# [10] = NCI Yeast Anticancer Drug Screen. Data for the mlh1 strain (AID 171);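 note: 0% = growth of vehicle-treated control cultures of the same strain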; conditions: S. cerevisiae mlh1 strain growth inhibition, active compounds read high
# In short: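 A yeast strain with a defined genetic lesion serves as the test organism. Cultures receive compound or vehicle, and growth is measured.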
# [11] = NCI Yeast Anticancer Drug Screen. Data for the sgs1 strain (AID 173);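 note: 0% = growth of vehicle-only control cultures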; conditions: S. cerevisiae sgs1 mutant, active compounds read high
# In short: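 A genetically defined yeast mutant is incubated with the test compound, and its growth is compared to that of the same strain given vehicle.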
# [12] = NCI Yeast Anticancer Drug Screen. Data for the mlh1 rad18 strain (AID 175); conditions: S. cerevisiae mlh1 rad18 strain growth inhibition, active compounds read high
# In short: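 Steps: expose repair-defective yeast to compound; measure growth; express inhibition against vehicle-treated controls.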
# [13] = NCI Yeast Anticancer Drug Screen. Data for the rad18 strain (AID 177); conditions: S. cerevisiae rad18 mutant growth inhibition, active compounds read high
# In short: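 Measured value is growth inhibition of a yeast strain bearing a DNA repair alteration, referenced to vehicle-treated cells.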
# [14] = NCI Yeast Anticancer Drug Screen. Data for the rad50EPP+ strain (AID 151);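 note: 0% = growth of vehicle-treated control cultures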; conditions: S. cerevisiae rad50 mutant strain, active compounds read high
# In short: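 Read-out is yeast growth inhibition relative to vehicle; cells used were the rad50EPP+ strain.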
# [15] = NCI Yeast Anticancer Drug Screen. Data for the mgt1 strain (AID 153); conditions: S. cerevisiae mgt1 mutant growth inhibition, active compounds read high
# In short: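 Measured: inhibition of mgt1 yeast growth by compound, normalized to vehicle-treated cultures.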
# [16] = at 5.0 µM (retest, dose inferred, filed as 0.5)
# [17] = at 50.0 µM (retest, dose inferred, filed as 5.0)
structure (smiles),measurement,setting,value
COc1ccc(/C(=N/O)c2ccccc2C2=Nc3ccccc3C(NCc3ccccc3)O2)cc1C (stereo not drawn),growth inhibition,[1]; at 1.2 µM,-1%
same,growth inhibition,[1]; at 3.7 µM,-2%
same,growth inhibition,[1]; at 11.0 µM,1%
same,growth inhibition,[1]; at 33.0 µM,17%
same,growth inhibition,[1]; at 100.0 µM,89% (active)
same,growth inhibition,[2]; at 1.2 µM,1%
same,growth inhibition,[2]; at 3.7 µM,3%
same,growth inhibition,[2]; [16],2%
same,growth inhibition,[2]; at 11.0 µM,11%
same,growth inhibition,[2]; at 33.0 µM,59%
same,growth inhibition,[2]; [17],95% (active)
same,growth inhibition,[2]; at 50.0 µM,94.9% (active)
same,growth inhibition,[2]; at 100.0 µM,94% (active)
same,growth inhibition,[3]; at 1.2 µM,-2%
same,growth inhibition,[3]; at 3.7 µM,0%
same,growth inhibition,[3]; [16],-4%
same,growth inhibition,[3]; at 11.0 µM,1%
same,growth inhibition,[3]; at 33.0 µM,37%
same,growth inhibition,[3]; [17],62%
same,growth inhibition,[3]; at 50.0 µM,92.6% (active)
same,growth inhibition,[3]; at 100.0 µM,96% (active)
same,growth inhibition,[4]; at 1.2 µM,1%
same,growth inhibition,[4]; at 3.7 µM,2%
same,growth inhibition,[4]; at 11.0 µM,7%
same,growth inhibition,[4]; at 33.0 µM,21%
same,growth inhibition,[4]; at 100.0 µM,96% (active)
same,growth inhibition,[5]; [16],-3%
same,growth inhibition,[5]; [17],85% (active)
same,growth inhibition,[5]; at 50.0 µM,95.8% (active)
same,growth inhibition,[6]; at 1.2 µM,-2%
same,growth inhibition,[6]; at 3.7 µM,2%
same,growth inhibition,[6]; at 11.0 µM,1%
same,growth inhibition,[6]; at 33.0 µM,4%
same,growth inhibition,[6]; at 100.0 µM,94% (active)
same,growth inhibition,[7]; [16],31%
same,growth inhibition,[7]; [17],51%
same,growth inhibition,[7]; at 50.0 µM,83% (active)
same,growth inhibition,[8]; at 1.2 µM,-1%
same,growth inhibition,[8]; at 3.7 µM,2%
same,growth inhibition,[8]; [16],15%
same,growth inhibition,[8]; at 11.0 µM,4%
same,growth inhibition,[8]; at 33.0 µM,48%
same,growth inhibition,[8]; [17],93% (active)
same,growth inhibition,[8]; at 50.0 µM,94.8% (active)
same,growth inhibition,[8]; at 100.0 µM,95% (active)
same,growth inhibition,[9]; at 1.2 µM,-1%
same,growth inhibition,[9]; at 3.7 µM,-3%
same,growth inhibition,[9]; at 11.0 µM,0%
same,growth inhibition,[9]; at 33.0 µM,14%
same,growth inhibition,[9]; at 100.0 µM,96% (active)
same,growth inhibition,[10]; at 1.2 µM,-6%
same,growth inhibition,[10]; at 3.7 µM,-2%
same,growth inhibition,[10]; at 11.0 µM,0%
same,growth inhibition,[10]; at 33.0 µM,14%
same,growth inhibition,[10]; at 100.0 µM,96% (active)
same,growth inhibition,[11]; at 1.2 µM,-2%
same,growth inhibition,[11]; at 3.7 µM,-2%
same,growth inhibition,[11]; at 11.0 µM,2%
same,growth inhibition,[11]; at 33.0 µM,45%
same,growth inhibition,[11]; at 100.0 µM,95% (active)
same,growth inhibition,[12]; [16],2%
same,growth inhibition,[12]; [17],93% (active)
same,growth inhibition,[12]; at 50.0 µM,94.2% (active)
same,growth inhibition,[13]; at 1.2 µM,0%
same,growth inhibition,[13]; at 3.7 µM,0%
same,growth inhibition,[13]; at 11.0 µM,11%
same,growth inhibition,[13]; at 33.0 µM,67%
same,growth inhibition,[13]; at 100.0 µM,94% (active)
COc1cc(C(C)C(C(=O)O)C(=O)C(=O)O)cc(OC)c1OC (stereo not drawn),growth inhibition,[14]; at 1.2 µM,-3%
same,growth inhibition,[14]; at 3.7 µM,-7%
same,growth inhibition,[14]; at 11.0 µM,-4%
same,growth inhibition,[14]; at 33.0 µM,-8%
same,growth inhibition,[14]; at 100.0 µM,1%
same,growth inhibition,[2]; at 1.2 µM,3%
same,growth inhibition,[2]; at 3.7 µM,3%
same,growth inhibition,[2]; [16],-41%
same,growth inhibition,[2]; at 11.0 µM,4%
same,growth inhibition,[2]; at 33.0 µM,5%
same,growth inhibition,[2]; [17],-9%
same,growth inhibition,[2]; at 50.0 µM,0.85%
same,growth inhibition,[2]; at 100.0 µM,4%
same,growth inhibition,[3]; at 1.2 µM,-5%
same,growth inhibition,[3]; at 3.7 µM,-3%
same,growth inhibition,[3]; [16],7%
same,growth inhibition,[3]; at 11.0 µM,-3%
same,growth inhibition,[3]; at 33.0 µM,-2%
same,growth inhibition,[3]; [17],-4%
same,growth inhibition,[3]; at 50.0 µM,9.9%
same,growth inhibition,[3]; at 100.0 µM,0%
same,growth inhibition,[4]; at 1.2 µM,-1%
same,growth inhibition,[4]; at 3.7 µM,-2%
same,growth inhibition,[4]; at 11.0 µM,2%
same,growth inhibition,[4]; at 33.0 µM,3%
same,growth inhibition,[4]; at 100.0 µM,5%
same,growth inhibition,[5]; [16],-5%
same,growth inhibition,[5]; [17],2%
same,growth inhibition,[5]; at 50.0 µM,-3.75%
same,growth inhibition,[6]; at 1.2 µM,2%
same,growth inhibition,[6]; at 3.7 µM,5%
same,growth inhibition,[6]; at 11.0 µM,4%
same,growth inhibition,[6]; at 33.0 µM,5%
same,growth inhibition,[6]; at 100.0 µM,7%
same,growth inhibition,[8]; at 1.2 µM,1%
same,growth inhibition,[8]; at 3.7 µM,-1%
same,growth inhibition,[8]; [16],4%
same,growth inhibition,[8]; at 11.0 µM,-6%
same,growth inhibition,[8]; at 33.0 µM,-3%
same,growth inhibition,[8]; [17],11%
same,growth inhibition,[8]; at 50.0 µM,44.6%
same,growth inhibition,[8]; at 100.0 µM,-2%
same,growth inhibition,[9]; at 1.2 µM,1%
same,growth inhibition,[9]; at 3.7 µM,0%
same,growth inhibition,[9]; at 11.0 µM,2%
same,growth inhibition,[9]; at 33.0 µM,-1%
same,growth inhibition,[9]; at 100.0 µM,2%
same,growth inhibition,[10]; at 1.2 µM,0%
same,growth inhibition,[10]; at 3.7 µM,0%
same,growth inhibition,[10]; at 11.0 µM,2%
same,growth inhibition,[10]; at 33.0 µM,3%
same,growth inhibition,[10]; at 100.0 µM,6%
same,growth inhibition,[11]; at 1.2 µM,-1%
same,growth inhibition,[11]; at 3.7 µM,-1%
same,growth inhibition,[11]; at 11.0 µM,0%
same,growth inhibition,[11]; at 33.0 µM,2%
same,growth inhibition,[11]; at 100.0 µM,6%
same,growth inhibition,[12]; [16],-3%
same,growth inhibition,[12]; [17],41%
same,growth inhibition,[12]; at 50.0 µM,44.9%
same,growth inhibition,[13]; at 1.2 µM,-5%
same,growth inhibition,[13]; at 3.7 µM,-2%
same,growth inhibition,[13]; at 11.0 µM,-4%
same,growth inhibition,[13]; at 33.0 µM,1%
same,growth inhibition,[13]; at 100.0 µM,9%
CNC(=O)OCc1c(COC(=O)NC)c(C)n(-c2ccc(Cl)c(Cl)c2)c1C,growth inhibition,[14]; at 1.2 µM,-23%
same,growth inhibition,[14]; at 3.7 µM,-19%
same,growth inhibition,[14]; at 11.0 µM,-25%
same,growth inhibition,[14]; at 33.0 µM,-18%
same,growth inhibition,[14]; at 100.0 µM,65%
same,growth inhibition,[15]; at 1.2 µM,-35%
same,growth inhibition,[15]; at 3.7 µM,-40%
same,growth inhibition,[15]; at 11.0 µM,-14%
same,growth inhibition,[15]; at 33.0 µM,98% (active)
same,growth inhibition,[15]; at 100.0 µM,99% (active)
same,growth inhibition,[2]; at 1.2 µM,-37%
same,growth inhibition,[2]; at 3.7 µM,-34%
same,growth inhibition,[2]; [16],25%
same,growth inhibition,[2]; at 11.0 µM,-16%
same,growth inhibition,[2]; at 33.0 µM,97% (active)
same,growth inhibition,[2]; [17],97% (active)
same,growth inhibition,[2]; at 50.0 µM,89.6% (active)
same,growth inhibition,[2]; at 100.0 µM,97% (active)
same,growth inhibition,[3]; at 1.2 µM,-27%
same,growth inhibition,[3]; at 3.7 µM,-22%
same,growth inhibition,[3]; [16],23%
same,growth inhibition,[3]; at 11.0 µM,-26%
same,growth inhibition,[3]; at 33.0 µM,98% (active)
same,growth inhibition,[3]; [17],98% (active)
same,growth inhibition,[3]; at 50.0 µM,90.8% (active)
same,growth inhibition,[3]; at 100.0 µM,99% (active)
same,growth inhibition,[6]; at 1.2 µM,-30%
same,growth inhibition,[6]; at 3.7 µM,-4%
same,growth inhibition,[6]; at 11.0 µM,-1%
same,growth inhibition,[6]; at 33.0 µM,46%
